# Assay results taken from PubChem BioAssay (NCATS).
# Results filed as inconclusive are left out. The source made the active and inactive calls. The call rests on the fitted dose curve; in most records, active means well fitted inhibition curve with a large enough effect; inconclusive means small, poorly fitted or top-dose-only effect; inactive means flat fitted curve, though single readings scatter.
# Tested on: NIH3T3
# Test: Cytotoxic Profiling of Annotated Libraries Using Quantitative High-Throughput Screening (AID 1296008); further: nearly all actives have a fitted effect of over 60% in size
# Settings: Five cell lines viability, CellTiter-Glo ATP luminescence, 48-72 h; max response: stronger effect = lower value
# How it was run: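 Compounds were pin-transferred onto cells and incubated 48 or 72 hr at 37 degree Celsius, 95% humidity. CellTiter-Glo was added, plates sat 10 min at room temperature, then ATP-coupled luminescence was imaged as the viability read-out.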
# On the % scale 0 is the no-effect control and ±100 the full control effect.
Structure (SMILES),max response,outcome
Cc1ccc(-c2ccccc2C#N)cc1,3.01% (inactive),–
COC(=O)/C=C(/C)N,–,inactive
CN1N=C(C(N)=O)CCC1=O,–,inactive
CC(NC(CCc1ccccc1)C(=O)O)C(=O)N1C(=O)N(C)CC1C(=O)O (configuration not stated),-5.8% (inactive),–
CN(C)CCN1CCN(c2cccc(Cl)c2)C1=O,–,inactive
Cc1cc(O)c(C)c(C)c1O,–,inactive
COC(=O)c1cc(Cl)ccc1OC,–,inactive
COc1ccc(CCC(C)=O)cc1,–,inactive
CN(C)c1cc2c(Nc3ccc4c(cnn4Cc4ccccc4)c3)ncnc2cn1,-15.7% (inactive),–
CCCC(=O)Nc1ccc(O)c(C(C)=O)c1,3.73% (inactive),–
Cc1ccc(C(C)OC(=O)C2(C)CCC(C(=O)O)C2(C)C)cc1 (configuration not stated),–,inactive
O=C(C1CCCCC1)N1CC(=O)N2CCCc3ccccc3C2C1 (configuration not stated),–,inactive
O=C(O)/C=C(\CC(=O)O)C(=O)O,–,inactive
CC(C)(C)C(=O)OCOC(=O)C1N2C(=O)CC2S(=O)(=O)C1(C)C (configuration not stated),2.05% (inactive),–
Cc1c(N)cccc1C(F)(F)F,-0.97% (inactive),–
CC(CC(C#N)(c1ccccc1)C(C)C)N(C)C (configuration not stated),–,inactive
CC(C)(C)c1nnc(NS(=O)(=O)c2ccccc2)s1,1.08% (inactive),–
Oc1ccccc1-c1nnco1,1.39% (inactive),–
NS(=O)(=O)c1ccc(N2CCCCS2(=O)=O)cc1,–,inactive
Cc1ccc2ccc(Cl)cc2n1,3.19% (inactive),–
Cc1cccc(C)c1NC(=O)c1cc(S(N)(=O)=O)c(Cl)cc1O,-1.69% (inactive),–
CC(=O)OCC(=O)[C@@]1(O)[C@H](OC(C)=O)C[C@H]2[C@@H]3CCC4=CC(=O)C=C[C@]4(C)[C@@]3(F)[C@@H](O)C[C@@]21C,–,inactive
